# Reference: PMC7862700, “An all-to-all approach to the identification of sequence-specific readers for epigenetic DNA modifications on cytosine”
# Tests used:
# Assay in all cases: DAPPL (digital affinity profiling via proximity ligation, sequencing); 10 mM Tris-HCl pH 7.5, 50 mM NaCl, 1 mM DTT, 4% glycerol, room temperature, 30 min; GST-TFs on glutathione beads, 16-mer random dsDNA library, 0.1% formaldehyde crosslink after washing; high values mean tight binding
# Settings in all cases: protein: recombinant; tags: N-terminal GST; dsDNA, one strand shown
# ELK1 = target: T1, ELK1 (Homo sapiens, UniProt P19419 1-428)
# T1 sequence: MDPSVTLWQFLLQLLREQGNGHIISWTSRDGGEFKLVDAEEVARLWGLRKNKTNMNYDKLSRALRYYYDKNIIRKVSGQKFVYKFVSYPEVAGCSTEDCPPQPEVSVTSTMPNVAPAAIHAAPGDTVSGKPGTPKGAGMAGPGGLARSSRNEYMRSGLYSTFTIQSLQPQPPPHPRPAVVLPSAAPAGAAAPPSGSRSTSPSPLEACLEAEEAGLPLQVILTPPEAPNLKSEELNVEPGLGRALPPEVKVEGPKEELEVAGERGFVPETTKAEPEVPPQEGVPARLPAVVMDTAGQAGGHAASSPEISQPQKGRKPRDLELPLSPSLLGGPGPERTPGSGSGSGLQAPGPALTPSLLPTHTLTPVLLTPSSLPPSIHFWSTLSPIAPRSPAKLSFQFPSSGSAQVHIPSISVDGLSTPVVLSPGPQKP
# Summary of the method: (§1)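 A tag-only sample was pooled with DNA-barcoded human transcription factors that had been expressed in yeast as GST fusions and captured on glutathione beads. The pools were incubated for 30 min at room temperature with 200 nmole of a random double-stranded 16-mer DNA library in Tris/NaCl/DTT/glycerol buffer, then washed, crosslinked with 0.1% formaldehyde, proximity-ligated (BsaI/T4 ligase, 1 h, 37 °C), PCR-amplified and sequenced on an Illumina NextSeq500. Binding signal is each hexamer's read frequency for a factor divided by its frequency for the tag-only sample.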
# GABPA = target: T2, GABPA (Homo sapiens, UniProt Q06546 1-454)
# T2 sequence: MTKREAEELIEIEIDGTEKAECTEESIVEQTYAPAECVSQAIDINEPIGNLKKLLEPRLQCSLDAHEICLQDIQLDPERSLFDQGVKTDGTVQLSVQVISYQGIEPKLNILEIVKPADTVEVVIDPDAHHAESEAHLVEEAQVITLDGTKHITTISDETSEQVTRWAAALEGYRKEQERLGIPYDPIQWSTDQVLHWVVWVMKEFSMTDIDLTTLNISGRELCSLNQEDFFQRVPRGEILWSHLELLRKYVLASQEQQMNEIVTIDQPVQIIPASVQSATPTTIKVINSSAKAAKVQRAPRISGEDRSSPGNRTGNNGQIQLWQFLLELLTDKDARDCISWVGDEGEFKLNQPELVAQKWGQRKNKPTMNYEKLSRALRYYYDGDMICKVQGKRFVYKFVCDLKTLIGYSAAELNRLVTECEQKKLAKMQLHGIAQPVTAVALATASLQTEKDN
# Summary of the method: as §1
# ELF1 = ELF1 (Homo sapiens, UniProt P32519 1-619)
# ELF1, sequence (P32519 whole entry): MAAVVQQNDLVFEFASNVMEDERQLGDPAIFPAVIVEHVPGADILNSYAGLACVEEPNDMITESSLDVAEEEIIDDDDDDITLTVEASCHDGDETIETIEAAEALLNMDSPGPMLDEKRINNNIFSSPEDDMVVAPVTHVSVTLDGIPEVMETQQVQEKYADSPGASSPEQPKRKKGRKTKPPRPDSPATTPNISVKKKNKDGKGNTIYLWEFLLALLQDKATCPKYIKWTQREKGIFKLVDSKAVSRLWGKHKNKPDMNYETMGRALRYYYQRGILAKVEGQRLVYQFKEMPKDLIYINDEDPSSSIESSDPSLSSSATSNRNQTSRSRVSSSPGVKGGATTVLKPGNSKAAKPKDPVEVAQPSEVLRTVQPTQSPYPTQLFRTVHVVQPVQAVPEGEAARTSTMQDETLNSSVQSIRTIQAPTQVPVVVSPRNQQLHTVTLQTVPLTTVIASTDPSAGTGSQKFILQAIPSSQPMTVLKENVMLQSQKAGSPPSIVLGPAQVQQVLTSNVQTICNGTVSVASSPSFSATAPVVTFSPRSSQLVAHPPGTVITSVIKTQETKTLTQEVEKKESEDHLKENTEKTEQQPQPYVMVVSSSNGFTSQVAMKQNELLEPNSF
# Summary of the method: as §1
# EHF = target: T3, EHF (Homo sapiens, UniProt Q9NZC4 1-300)
# T3 sequence: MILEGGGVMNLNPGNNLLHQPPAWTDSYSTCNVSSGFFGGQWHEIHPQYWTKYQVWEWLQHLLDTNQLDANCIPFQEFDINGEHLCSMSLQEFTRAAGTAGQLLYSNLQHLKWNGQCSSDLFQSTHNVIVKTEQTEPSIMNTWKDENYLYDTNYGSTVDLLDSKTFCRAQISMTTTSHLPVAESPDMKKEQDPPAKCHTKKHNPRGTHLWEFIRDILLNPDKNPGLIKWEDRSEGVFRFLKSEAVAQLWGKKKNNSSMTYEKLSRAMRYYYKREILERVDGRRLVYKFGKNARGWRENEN
# Summary of the method: as §1
# SPI1 = SPI1 (Homo sapiens, UniProt P17947 1-270)
# Summary of the method: as §1
# ELK4 = target: T4, ELK4 (Homo sapiens, UniProt P28324-2 1-405)
# T4 sequence: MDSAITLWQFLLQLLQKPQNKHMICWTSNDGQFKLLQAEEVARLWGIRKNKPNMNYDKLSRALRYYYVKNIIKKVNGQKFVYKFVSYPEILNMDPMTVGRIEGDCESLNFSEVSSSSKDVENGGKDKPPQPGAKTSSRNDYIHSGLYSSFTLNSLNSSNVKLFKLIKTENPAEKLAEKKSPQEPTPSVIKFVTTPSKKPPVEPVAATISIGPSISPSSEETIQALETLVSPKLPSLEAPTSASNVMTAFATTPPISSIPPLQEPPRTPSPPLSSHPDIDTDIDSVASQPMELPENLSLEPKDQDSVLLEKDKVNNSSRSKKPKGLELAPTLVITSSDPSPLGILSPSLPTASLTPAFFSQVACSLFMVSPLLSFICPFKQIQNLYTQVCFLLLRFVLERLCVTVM
# Summary of the method: as §1
# ETV2 = target: T5, ETV2 (Homo sapiens, UniProt O00321 1-342)
# T5 sequence: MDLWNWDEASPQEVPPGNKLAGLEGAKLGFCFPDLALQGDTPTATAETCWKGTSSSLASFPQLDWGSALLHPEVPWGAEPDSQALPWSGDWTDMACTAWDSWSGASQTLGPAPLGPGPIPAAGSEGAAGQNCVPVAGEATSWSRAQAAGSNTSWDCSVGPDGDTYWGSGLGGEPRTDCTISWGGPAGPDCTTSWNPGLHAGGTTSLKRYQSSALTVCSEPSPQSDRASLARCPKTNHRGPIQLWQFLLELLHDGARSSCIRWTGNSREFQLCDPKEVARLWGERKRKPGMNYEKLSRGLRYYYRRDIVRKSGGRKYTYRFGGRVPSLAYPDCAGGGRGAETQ
# Summary of the method: as §1
# ELF3 = target: T6, ELF3 (Homo sapiens, UniProt P78545 1-371)
# T6 sequence: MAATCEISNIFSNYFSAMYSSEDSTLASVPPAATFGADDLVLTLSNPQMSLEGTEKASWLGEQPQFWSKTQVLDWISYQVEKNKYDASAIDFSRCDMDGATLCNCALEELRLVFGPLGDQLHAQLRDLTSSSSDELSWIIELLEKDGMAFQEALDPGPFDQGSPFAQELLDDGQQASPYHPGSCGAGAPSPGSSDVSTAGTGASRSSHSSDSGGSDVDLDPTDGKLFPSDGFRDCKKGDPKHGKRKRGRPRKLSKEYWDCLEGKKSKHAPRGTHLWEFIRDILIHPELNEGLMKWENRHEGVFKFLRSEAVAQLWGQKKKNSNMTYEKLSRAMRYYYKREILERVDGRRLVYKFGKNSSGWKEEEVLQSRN
# Summary of the method: as §1
# CRX = CRX (Homo sapiens, UniProt O43186 1-299)
# CRX, sequence (O43186 whole entry): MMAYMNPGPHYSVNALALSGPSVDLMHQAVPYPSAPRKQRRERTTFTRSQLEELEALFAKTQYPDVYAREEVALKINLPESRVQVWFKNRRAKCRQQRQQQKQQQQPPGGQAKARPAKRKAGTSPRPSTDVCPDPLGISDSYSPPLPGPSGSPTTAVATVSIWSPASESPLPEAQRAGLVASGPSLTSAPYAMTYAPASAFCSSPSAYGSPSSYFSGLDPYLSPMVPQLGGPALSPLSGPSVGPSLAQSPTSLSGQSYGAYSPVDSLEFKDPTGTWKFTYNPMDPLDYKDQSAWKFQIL
# Summary of the method: as §1
# ETV1 = ETV1 (Homo sapiens, UniProt P50549 1-477)
# ETV1, sequence (P50549 whole entry): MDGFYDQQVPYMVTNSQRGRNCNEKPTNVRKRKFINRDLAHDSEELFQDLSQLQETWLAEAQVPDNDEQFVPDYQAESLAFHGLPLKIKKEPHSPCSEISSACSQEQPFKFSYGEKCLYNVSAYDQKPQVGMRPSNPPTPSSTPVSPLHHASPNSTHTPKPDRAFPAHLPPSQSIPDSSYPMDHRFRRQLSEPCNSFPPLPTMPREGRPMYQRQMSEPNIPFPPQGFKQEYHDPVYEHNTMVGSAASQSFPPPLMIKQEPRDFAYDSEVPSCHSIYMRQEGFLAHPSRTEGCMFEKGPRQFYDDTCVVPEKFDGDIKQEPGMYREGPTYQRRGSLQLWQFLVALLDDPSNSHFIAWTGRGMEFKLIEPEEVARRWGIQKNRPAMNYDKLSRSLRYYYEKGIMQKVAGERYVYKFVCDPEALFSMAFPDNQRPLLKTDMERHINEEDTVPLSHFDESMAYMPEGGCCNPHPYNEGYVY
# Summary of the method: as §1
# ETS2 = target: T7, ETS2 (Homo sapiens, UniProt P15036 1-469)
# T7 sequence: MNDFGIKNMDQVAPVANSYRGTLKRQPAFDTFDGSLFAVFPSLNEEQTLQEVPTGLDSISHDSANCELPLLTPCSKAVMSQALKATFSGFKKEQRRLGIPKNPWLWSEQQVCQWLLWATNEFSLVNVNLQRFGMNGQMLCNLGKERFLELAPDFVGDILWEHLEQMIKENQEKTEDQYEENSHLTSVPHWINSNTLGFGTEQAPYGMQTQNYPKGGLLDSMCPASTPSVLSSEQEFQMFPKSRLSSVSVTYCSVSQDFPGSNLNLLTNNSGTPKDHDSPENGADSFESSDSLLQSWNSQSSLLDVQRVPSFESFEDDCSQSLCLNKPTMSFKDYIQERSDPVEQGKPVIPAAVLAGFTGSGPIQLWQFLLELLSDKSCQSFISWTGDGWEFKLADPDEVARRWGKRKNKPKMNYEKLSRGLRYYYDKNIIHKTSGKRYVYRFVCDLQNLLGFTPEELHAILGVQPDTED
# Summary of the method: as §1
# ETV7 = target: T8, ETV7 (Homo sapiens, UniProt Q9Y603 1-341)
# T8 sequence: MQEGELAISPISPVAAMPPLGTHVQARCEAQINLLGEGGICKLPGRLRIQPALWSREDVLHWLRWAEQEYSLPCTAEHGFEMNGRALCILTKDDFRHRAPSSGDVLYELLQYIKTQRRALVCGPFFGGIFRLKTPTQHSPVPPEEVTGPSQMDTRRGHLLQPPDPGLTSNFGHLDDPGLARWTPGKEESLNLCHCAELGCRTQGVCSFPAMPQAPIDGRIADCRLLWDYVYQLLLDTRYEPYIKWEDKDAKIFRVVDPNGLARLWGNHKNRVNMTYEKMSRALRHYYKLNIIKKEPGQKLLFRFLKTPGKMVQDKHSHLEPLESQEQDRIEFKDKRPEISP
# Summary of the method: as §1
# ELF5 = target: T9, ELF5 (Homo sapiens, UniProt Q9UKW6-2 1-255)
# T9 sequence: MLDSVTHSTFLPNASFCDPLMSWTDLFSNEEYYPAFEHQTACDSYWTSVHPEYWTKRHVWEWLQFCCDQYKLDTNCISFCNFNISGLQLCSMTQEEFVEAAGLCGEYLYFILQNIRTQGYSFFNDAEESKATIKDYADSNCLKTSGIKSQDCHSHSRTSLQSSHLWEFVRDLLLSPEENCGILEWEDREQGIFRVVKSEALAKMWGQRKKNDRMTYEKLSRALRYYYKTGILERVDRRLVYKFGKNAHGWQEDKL
# Summary of the method: as §1
# ETV6 = ETV6 (Homo sapiens, UniProt P41212 1-452)
# ETV6, sequence (P41212 whole entry): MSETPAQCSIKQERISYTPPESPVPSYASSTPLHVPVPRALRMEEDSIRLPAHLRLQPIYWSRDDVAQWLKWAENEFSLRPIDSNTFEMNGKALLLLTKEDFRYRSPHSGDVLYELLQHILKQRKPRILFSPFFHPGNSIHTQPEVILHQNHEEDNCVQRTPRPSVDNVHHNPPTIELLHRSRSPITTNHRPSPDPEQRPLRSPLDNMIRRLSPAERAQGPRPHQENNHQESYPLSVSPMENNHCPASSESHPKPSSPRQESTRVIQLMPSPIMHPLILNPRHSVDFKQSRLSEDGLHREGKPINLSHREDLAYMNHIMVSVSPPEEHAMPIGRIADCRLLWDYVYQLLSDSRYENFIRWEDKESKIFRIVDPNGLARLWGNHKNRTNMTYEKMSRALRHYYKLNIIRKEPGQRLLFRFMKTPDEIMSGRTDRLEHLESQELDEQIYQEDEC
# Summary of the method: as §1
sequence,measurement,setting,value
CAAAAG,binding signal,ELK1,"1.02 fold enrichment (6-mer frequency, TF over GST control)"
same,binding signal,GABPA,"1.04 fold enrichment (6-mer frequency, TF over GST control)"
same,binding signal,ELF1,"1.01 fold enrichment (6-mer frequency, TF over GST control)"
same,binding signal,EHF,"1 fold enrichment (6-mer frequency, TF over GST control)"
same,binding signal,SPI1,"1.08 fold enrichment (6-mer frequency, TF over GST control)"
same,binding signal,ELK4,"1.05 fold enrichment (6-mer frequency, TF over GST control)"
same,binding signal,ETV2,"1.05 fold enrichment (6-mer frequency, TF over GST control)"
same,binding signal,ELF3,"1.06 fold enrichment (6-mer frequency, TF over GST control)"
same,binding signal,CRX,"1.02 fold enrichment (6-mer frequency, TF over GST control)"
same,binding signal,ETV1,"1 fold enrichment (6-mer frequency, TF over GST control)"
same,binding signal,ETS2,"1.04 fold enrichment (6-mer frequency, TF over GST control)"
same,binding signal,ETV7,"1 fold enrichment (6-mer frequency, TF over GST control)"
same,binding signal,ELF5,"1 fold enrichment (6-mer frequency, TF over GST control)"
same,binding signal,ETV6,"1.01 fold enrichment (6-mer frequency, TF over GST control)"
